# Sampled rows, rich in hits. Any-hit rate of the full collection: about 7.9%.
# Her2 expr inh = inhibitors of Her2 protein expression, primary screen, SKBR-3 cells, AlphaScreen, 66K library | actives 0.69% (n = 65,000) | SKBR-3 HER2 protein level, 18-24 h; hits give low values | Receptor tyrosine-protein kinase erbB-2 (Homo sapiens), P04626 | HER2 level % of control, % at 10 µM;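 active means HER2 level under 5% of the carrier-only control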;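 further: 100% = DMSO carrier and 0% = 500 nM PU-H71 HSP90 inhibitor; lower value means stronger loss of Her2 protein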
# M1 antag = antagonists of rat M1 muscarinic receptor | actives 3.4% (n = 64,000) | B-score at 10 µM | CHO-M1 cells, Fluo-4 calcium, ACh EC80 antagonist mode; hits give low values;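 active means calcium fluorescence response, raw or row-and-column corrected B-score, differing from the plate sample mean either way at a set confidence level, mostly lower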
# Cav3 T inh = Cav3.2 calcium influx blockers – cell-based, Fluo-4 calcium fluorescence, FDSS, MLSMR library, primary screen. Voltage-dependent T-type calcium channel subunit alpha-1H (Homo sapiens), O95180. Cav3.2-expressing cells; hits give low values. B-score at 10 µM. actives 4% (n = 100,000);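 active means single-dose well whose peak fluorescence ratio is a statistical outlier from its plate by either plate-standardised score or position-corrected B-score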
# PLAP activator = PLAP enzyme activators, biochemical, luminescence, HTS. purified PLAP enzyme, luminescent substrate read-out; hits give high values. Alkaline phosphatase, placental type (Homo sapiens), P05187. actives 1.2% (n = 96,000). activation fold at 20 µM. AID 696, 2007; in the data active means activation fold above about 2
# Target sequence (P05187 whole entry, looked up): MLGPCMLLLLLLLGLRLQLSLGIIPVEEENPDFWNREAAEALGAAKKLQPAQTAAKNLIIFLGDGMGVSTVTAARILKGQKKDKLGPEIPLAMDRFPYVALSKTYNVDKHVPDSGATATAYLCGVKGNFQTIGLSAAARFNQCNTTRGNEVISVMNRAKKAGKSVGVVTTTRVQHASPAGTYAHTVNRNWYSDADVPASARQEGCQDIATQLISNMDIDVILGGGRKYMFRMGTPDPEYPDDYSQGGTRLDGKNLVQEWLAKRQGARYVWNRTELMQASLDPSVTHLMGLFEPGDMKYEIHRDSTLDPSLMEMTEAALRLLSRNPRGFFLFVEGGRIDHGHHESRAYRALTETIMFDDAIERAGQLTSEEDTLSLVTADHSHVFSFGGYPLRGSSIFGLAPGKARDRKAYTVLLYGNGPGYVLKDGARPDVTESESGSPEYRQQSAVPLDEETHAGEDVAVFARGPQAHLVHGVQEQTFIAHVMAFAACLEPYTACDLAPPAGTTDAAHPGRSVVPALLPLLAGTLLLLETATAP
# M1 agonist = M1 muscarinic receptor agonists, primary screen, CHO-M1 cells, Fluo-4 calcium, agonist mode | Muscarinic acetylcholine receptor M1 | Fluo-4 calcium fluorescence; hits give high values | B-score at 10 µM | actives 3% (n = 64,000);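 active means fluorescence rise, raw or as B-score row- and column-corrected plate score, outside the 99.7% band of its plate's samples, either direction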
# * hit, by the source's call; . = no result shown.
SMILES,Her2 expr inh,M1 antag,Cav3 T inh,PLAP activator,M1 agonist
CC1(C)C(=O)Nc2ccccc2N1C(=O)COC(=O)c1ccc(Cl)c(S(=O)(=O)NCc2ccccc2)c1,.,.,-3.75*,1.7,.
CCCCc1nc(NCCNC(=O)c2ccccc2)c(C#N)c2c1CSC(C)(C)C2,.,.,-4.5*,1.6,.
Cc1cccc(/C(N)=N/OC(=O)N2c3ccccc3Sc3ccccc32)c1,.,.,-4.92*,1,.
C/C(CCc1ccc2c(c1)OCO2)=N\N=C1\NC(=O)CC(C(=O)Nc2ccccc2)S1 (stereo not given),.,.,-3.78,1.3,.
O=C(CSc1nc2ccccc2s1)CSc1nc2ccccc2s1,.,.,-0.0621,1.2,.
O=C(c1ccco1)N1CCN(S(=O)(=O)Cc2ccc(Cl)cc2)CC1,78.9,-0.872,-0.81,1.1,1.09
Brc1ccc(-c2nc3ncccn3c2NC2CCCCC2)o1,.,.,-1.48,1.3,.
CCN(CC)S(=O)(=O)c1ccc(C)c(C)c1,.,.,0.0549,1.2,.
Cc1nc(-c2ccccc2)sc1-c1nc(-c2cccnc2)ncc1S(=O)(=O)c1ccccc1,.,.,-5.04*,1.2,.
CCNC(=O)COc1ccc2ccccc2c1,97.3,0.0785,0.658,1.2,-1.54
Cc1ccc(-c2cc(C(=O)N/N=C/c3ccco3)[nH]n2)cc1,.,.,.,2.2*,.
COC(=O)C1=C(C)OC(N)=C(C#N)C1c1c(C)nn(-c2ccccc2)c1Cl (stereo not given),74.7,-0.108,-5.13*,1.3,-0.412
O=C(c1ccco1)N(Cc1ccc([N+](=O)[O-])cc1)c1ccc(Cl)cc1,.,.,-6.94*,0.9,.
COc1cccc(-n2c(C)nc3c(cnn3-c3ccc(C)cc3)c2=O)c1,77.3,-0.128,-0.0672,0.9,0.286
CN1CCN(CC(=O)N2c3ccccc3C(C)(c3ccccc3)CC2(C)C)CC1 (stereo not given),98.1,-1.81,-0.00764,1.6,-1.36
CC(C)n1c(NCCc2ccccc2)nc2c1c(=O)n(C)c(=O)n2C,.,.,-0.686,.,.
CC(C)C[C@H](NC(=O)OC(C)(C)C)c1nnc(SCc2cccc(F)c2)o1,129.6,-1.64,-3.42*,1.2,0.701
O=C(CCc1ccccc1)Nc1cc(Cl)ccc1O,49.0,.,-4.27,1.3,.
Cc1ccccc1Nc1nc(Nc2ccccc2C)nc(SC2=NCCS2)n1,.,.,-4.61*,1.1,.
COc1cccc(C(=O)Nc2nnc(-c3ccc(Cl)cc3)o2)c1,91.0,-0.6,-5.42*,.,0.635
CC1(C)C(c2ccccc2)=[N+]([O-])CN1O,123.8,-0.703,1.31,0.9,0.0329
CCN1CCc2c(C#N)c(NCc3ccccc3)nc(N(CC)CC)c2C1,76.8,-0.37,-4.17*,1.2,0.327
Cn1c(=O)n(CCc2ccccc2)c(=O)c2c1nc1n2CCCN1c1ccc(F)cc1,112.8,0.682,.,.,0.823
O=C(CSc1ccc2nnc(-c3ccc(Cl)cc3)n2n1)N1CCc2ccccc21,.,.,.,1,.
COc1ccc(-c2cc(C(=O)N3CCN(C(c4ccccc4)c4ccccc4)CC3)no2)cc1OC,76.9,-0.599,-6.3*,1.1,5.37
SMILES,Her2 expr inh,M1 antag,Cav3 T inh,PLAP activator,M1 agonist
Cc1ccc(S(=O)(=O)c2ccc(Oc3cccc(C)c3)cc2)cc1,.,.,-2.06,1.1,.
C=C(C)Cn1c(N2CCC(Cc3ccccc3)CC2)nc2c1c(=O)[nH]c(=O)n2C,62.9,-0.378,-4.02*,.,0.682
CCC(C(=O)O/N=C(\N)c1cccc(C)c1)c1ccccc1 (stereo not given),.,.,-3.34,1.1,.
O=c1[nH]c2c(cc1CNCCN1CCOCC1)c(-c1cccc(F)c1)nn2-c1ccccc1,71.8,-0.391,.,2*,-0.354
CCCCOc1ccc(CSc2ncn[nH]2)cc1,90.1,-0.228,-2.18,2.3*,0.0169
O=C(Nc1ccon1)C(Sc1ccccc1)c1ccccc1 (stereo not given),111.6,-0.392,-4.23*,0.8,-0.513
Cc1cccc(N2CCN(C(=O)c3ccc4nc(-c5ccco5)c(-c5ccco5)nc4c3)CC2C)c1 (stereo not given),.,.,-6.55*,1.2,.
CCOC(=O)Cc1ccc(NC(=O)c2ccc(C(C)(C)C)cc2)cc1,.,.,-8.09*,1.1,.
NNC(=O)c1cnn(Cc2ccccc2)c1N,.,.,-0.148,.,.
Cc1ccc(Cl)cc1N1CCN(Cc2nc3c(c(=O)[nH]c(=O)n3C)n2Cc2ccccc2F)CC1,3.2*,1.89,.,1.6,-0.929
O=C1N[C@@H](Cc2cn(S(=O)(=O)c3ccc([N+](=O)[O-])cc3)c3ccccc23)C(=O)N[C@H]1Cc1ccccc1,.,.,-1.91,.,.
CC(Sc1nc2ccccc2n1C)C(=O)NC(c1ccccc1)c1ccccc1 (stereo not given),.,.,-9.34*,.,.
CCOC(=O)C1=C(C)N2C(=C(C#N)[C@@H]1c1ccc(C(=O)OC)cc1)SC[C@@]2(O)C(C)(C)C,110.7,-0.214,-5.78*,1.6,-0.574
CC1C/C(=N/O)C(C)CN1 (stereo not given),.,.,0.0888,0.7,.
Cc1ccc(-c2nnn(CC(=O)N(CC(=O)NCC3CCCO3)c3ccccc3)n2)o1 (stereo not given),103.8,0.12,-0.0123,1.5,-0.584
O=C(Nc1nnc(CCS(=O)(=O)c2ccc(Br)cc2)s1)c1ccc([N+](=O)[O-])cc1,.,.,0.865,1.1,.
COc1ccc(C2=NOC(C(=O)Nc3cccnc3)C2)cc1 (stereo not given),.,.,0.995,1,.
COc1cc(-c2nnc(SCC3(c4ccc(Br)cc4)OCCO3)o2)cc(OC)c1OC,.,.,-1.13,1,.
O=C(N/N=C/c1ccc2c(c1)OCO2)C1COc2ccccc2O1 (stereo not given),.,.,1.11,0.8,.
COc1ccc(OCc2ccc(C(=O)NN)cc2)cc1,.,.,-0.131,1,.
Cc1ccc(-c2nnn(CC(=O)N(CC(=O)NC3CCCCC3)c3cnc4ccccc4c3)n2)o1,93.2,0.587,-4.37*,.,0.149
CC(=O)Nc1cc(OC(C)=O)c2nonc2c1OC(C)=O,-6.9*,0.544,1.78,1,-1.17
Cc1cc(C)c(O)c(-c2cc(C(=O)Nc3ccc(S(=O)(=O)N4CCOCC4)cc3)[nH]n2)c1,-11.2*,-0.0196,-0.448,1.8,-0.617
O=C(c1ccco1)N(Cc1ccco1)c1ccc(O)cc1,-15.8*,-0.256,1.48,0.8,0.961
COc1c(O)cccc1[C@H](O)C1CCN(CCc2ccc(F)cc2)CC1,.,.,0.26,.,.
O=C(c1cc(-c2cccs2)on1)N1CCCc2ccccc21,57.3,-1.02,-2.86,1.1,0.324
COc1cc(CNc2ccc(N3CCOCC3)c(C(=O)O)c2)ccc1OCC(N)=O,100.1,0.0707,-0.391,1.3,0.539

# High-throughput results: PubChem, several laboratories
